Sampled rows, rich in hits. Any-hit rate of the full collection: about 12%.
NS1 inh: blocks influenza NS1 protein function. Potency, µM (top dose mostly 46.1 µM), for inactives: top-dose activity, positive = more growth. 0.4% of 270,000 active; calls by dose curve; also: actives are rising curves; nearly all actives have a fitted effect of over 50% in size
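Compounds were scored for reversing the slow growth caused by influenza A NS1 in S. cerevisiae, measured by optical density at 600 nm. Assay medium contained 2% galactose at pH 6.0; NS1-free yeast of the same strain were the positive control.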
SARS PLpro yeast: SARS-CoV PLP inhibition in yeast. Potency, µM (titrated, usually from 32.9 µM), inactives show at the top dose activity, positive = growth rescue, hits mostly activators. AID 485353. S. cerevisiae expressing SARS-CoV PLpro, growth rescue. 0.19% of 330,000 active; calls by dose curve; also: 0% is about no effect; nearly all actives have a fitted effect of over 55% in size
AMA1 RON2 block: inhibitors of Plasmodium falciparum AMA1-RON2 interaction. AlphaScreen AMA1-biotinylated RON2 peptide binding. Potency, µM (series often up to 58.2 µM), for inactives: at the top dose activity change, negative = inhibition, hits mostly inhibitors. 0.2% of 360,000 active;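 also: 0% = vehicle wells and -100% = peptide control; nearly all actives have a fitted effect of over 45% in size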
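AMA1 (3D7) with his tag at 25 nM final met compounds first, then biotinylated RON2 peptide at 25 nM; detection used donor plus acceptor beads, 10 µg/mL apiece, read by AlphaScreen after 30 min at room temperature.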
Pf growth 96h: P. falciparum growth inhibition at 96 hour, primary screen for plastid delayed-death inhibitors; P. falciparum luciferase reporter growth, 96 h; Potency, µM (series often up to 28.7 µM), for the others: top-dose activity change, negative = inhibition, usual class: inhibitors; 6.9% of 320,000 active; AID 504834; also: % is scaled to controls: 0 for no effect and ±100 for the full control effect
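Two-generation exposure (96 h) targets delayed-death phenotype. Reporter parasites carrying integrated firefly luciferase, in red cells at 2% hematocrit and 0.05% parasitemia final, kept at 37 C, 5% CO2; luminescence loss indicates inhibition.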
Pf growth 48h: P. falciparum growth inhibition at 48 hours (one generation). P. falciparum luciferase growth in erythrocytes, 48 h. Potency, µM (titrated, usually from 28.7 µM), inactives show at the highest dose activity change, negative = inhibition, actives largely listed as inhibitors. 5.9% of 310,000 active. AID 504832; also: % is scaled to controls: 0 for no effect and ±100 for the full control effect
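Luminescence readout; reporter = integrated firefly luciferase in P. falciparum. RBC culture at 2% hematocrit, 0.1% parasitemia final, 37 C/5% CO2; decreased signal taken as growth inhibition.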
HCV inh: blocks hepatitis C virus | Huh7.5.1 HCVcc-Cre infection, luciferase reporter, 44 h | Potency, µM (titrated, usually from 41.8 µM), without a hit: top-dose activity change, negative = inhibition, actives largely listed as inhibitors | 3.4% of 340,000 active; also: % is scaled to controls: 0 for no effect and ±100 for the full control effect
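1,000 cells/well; 4 h culture; + compound; + HCVcc-Cre (~0.5 moi); 44 h; luciferase substrate, RT 15 min; read 15 sec.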
Active calls of the source: *; ? = inconclusive; · = not tested or not shown; [ ] = remark or other dose. Unless noted, calls follow the shape of the dose curve; as a rule, active = well fitted curve in the direction sought with a large enough effect; inconclusive = small, poorly fitted or top-dose-only effect, or another doubt; inactive = no such curve, though single readings can be large; an effect the other way counts as inactive or inconclusive. Potency is read from the fitted curve at half-maximal effect.

SMILES | NS1 inh | SARS PLpro yeast | AMA1 RON2 block | Pf growth 96h | Pf growth 48h | HCV inh
CN(Cc1cccs1)C(=O)C1CCN(S(=O)(=O)c2ccccc2)CC1 | · | 0.2% | 5.2% | ? | ? | 5.7%
O=C(CN1CCC(n2nnc3cc(C(F)(F)F)ccc32)CC1)Nc1ccc2c(c1)CCC2 | 6.0% | -0.4% | -1.2% | ? | · | -12.9%
CCn1c(N2CCN(CC(=O)c3c(C)n(C)c4ccccc34)CC2)nc2c1c(=O)[nH]c(=O)n2C | -12.0% | -14.2% | 10.1% | 1.31µM* | · | -22.5%
COCC(C)NC(=O)c1ccc2nc(-c3ccccc3)c(-c3ccccc3)nc2c1 (centres undefined) | -9.7% | · | -16.7% | -0.2% | 10.8% | ?
N#Cc1ccc(C23CC4(C2)[C@H](CN(Cc2ccc(-c5ccccc5)cc2)[C@@H]4c2ccccc2)C3c2ccc(C(F)(F)F)cc2)cc1 (some centres undefined) | ? | 1.0% | -2.5% | ? | 14.7µM* | 0.9%
CN(Cc1ccc(OC(F)F)cc1)C(=O)C1CCN(S(=O)(=O)c2ccc3c(c2)OCCO3)CC1 | · | 2.3% | 8.7% | ? | ? | 6.31µM*
COc1ccc(CCn2c(=N)c(C(=O)NCCN3CCOCC3)cc3c(=O)n4cccc(C)c4nc32)cc1OC | 5.0% | 4.0% | 52.4% | 0.415µM* | 0.738µM* | ?
O=S(=O)(c1ccc(SCCOc2ccc(Br)cc2)nc1)N1CCCC1 | · | -1.9% | -1.8% | ? | ? | 5.62µM*
O=C(CCN1C(=O)/C(=C\c2ccccc2)SC1=S)NCCCN1CCOCC1 | 18.3% | -0.1% | 13.0% | 7.38µM* | 13.1µM* | ?
Cc1cc(C2=NNC(=NCCc3ccccc3)SC2)c(C)n1CC1CCCO1 (centres undefined) | · | 3.3% | 44.9% | ? | ? | 11.2µM*
COC(=O)[C@@]1(Cc2ccc(F)cc2)[C@H]2c3cc(C(=O)N(C)C)n(Cc4ccc(C)c(F)c4F)c3C[C@H]2CN1C(=O)c1ccccc1 | · | · | -15.8% | · | · | ·
Cc1ccc(C)c(S(=O)(=O)N2CCCOC2CNC(=O)C(=O)NCc2ccc3c(c2)OCO3)c1 (centres undefined) | 4.3% | -8.7% | -3.4% | ? | -16.6% | -24.2%
CC(=O)[C@H]1CC[C@H]2[C@@H]3C=CC4=CC(=O)CC[C@@]4(C)[C@H]3CC[C@]12C | · | · | · | -19.5%[12.8 µM] | -12.0%[12.8 µM] | ·
CCCCc1nc(NCCNC(=O)c2ccccc2)c(C#N)c2c1CSC(C)(C)C2 | 21.6% | -20.4% | -4.1% | 2.33µM* | · | ?
CCOc1ccccc1NC(=O)NCc1ccccc1F | -1.7% | 0.8% | -1.8% | 0.8% | 0.0% | 11.2µM*
Clc1ccc2[nH]cc(-c3nnnn3-c3ccccc3)c2c1 | -4.9% | -1.0% | -0.3% | -6.9% | -18.5% | ?
N=c1c(C(=O)NC2CCCC2)cc2c(=O)n3ccccc3nc2n1Cc1ccccc1 | -2.4% | 14.9% | -0.2% | ? | ? | ?
Cc1ccc(S(=O)(=O)N(c2nc(NC(C)C)nc(NC(C)C)n2)n2cnnc2)cc1 | -12.5% | 15.9% | 12.3% | -8.1% | -46.7% | -4.5%
COCCn1nnnc1C(c1cccs1)N1CCN(c2cccc(C(F)(F)F)c2)CC1 (centres undefined) | -9.4% | -4.7% | -20.1% | · | ? | -10.7%
Cc1cccc(CN2CCCC(C(=O)Nc3ccccc3Oc3cccnc3)C2)c1 (centres undefined) | 0.0% | 0.7% | -0.2% | -4.9% | 9.28µM* | 4.1%
Cc1ccc(C(=O)NCC(=O)OC(C)C(=O)Nc2ccc(N3CCOCC3)cc2)s1 (centres undefined) | -2.1% | 0.3% | 0.0% | 15.5% | 8.8% | 12.1%
CC1CCC(C(C)C)C(OC(=O)CSc2nnc(N)s2)C1 (centres undefined) | -75.8% | -17.2% | -0.3% | ? | ? | 0.0%
COc1ccc(/C=C/C(=O)c2ccc3ccccc3c2O)cc1CN1CCOCC1 | 0.4% | -15.8% | -18.6% | 11.7µM* | -12.9% | -20.4%
Cc1cc(/C=C2/SC(=S)N(c3cccc(Cl)c3)C2=O)c(C)n1-c1cccnc1 | · | · | -20.5% | · | · | 2.24µM*
Cc1cc(C)nc(/N=C(\N)Nc2ccc([N+](=O)[O-])cc2)n1 | 7.2% | 6.8% | 3.0% | 10.0% | 3.8% | -23.9%
SMILES | NS1 inh | SARS PLpro yeast | AMA1 RON2 block | Pf growth 96h | Pf growth 48h | HCV inh
Cc1ccc(N(Cc2ccco2)C(=O)c2cccc(S(=O)(=O)N(C)C)c2)cc1 | -10.0% | 0.6% | -3.9% | -17.3% | ? | -15.9%
Cc1ccc(C(=O)OCC(=O)Nc2nc(-c3ccccc3)cs2)cc1NC(=O)c1ccco1 | 8.2% | 15.2% | 27.6% | -2.2% | 29.7% | 11.2µM*
O=C(Cn1c(=O)c2ccccc2n(CC(=O)N2CCCCC2)c1=O)N1CCCCC1 | 1.7% | 0.7% | -4.8% | ? | 8.4% | 10.1%
O=C(CN1C(=O)/C(=C\c2cccc(Br)c2)Oc2ccccc21)NCCCN1CCOCC1 | 0.0% | -5.0% | -1.3% | ? | ? | 6.31µM*
COc1ccc(C(C)(C)C)cc1NC(=O)c1ccoc1C | -90.4% | -19.5% | -7.0% | 11.7µM* | 11.7µM* | ?
Cc1cc(C)n(-c2nc(N(c3ccccc3)c3ccccc3)nc(-n3nc(C)cc3C)n2)n1 | 22.5% | 11.9% | -2.3% | ? | 2.62µM* | 10µM*
CC(C)(C)NNC(=S)Nc1cccc(F)c1 | -4.4% | 0.5% | 34.6% | 8.28µM* | 10.4µM* | ?
CCOC(=O)C1(C)NC(c2ccc(OC)c(OC)c2)C2C(=O)N(CC)C(=O)C21 (centres undefined) | 3.7% | -0.3% | 13.0% | -9.5% | 16.9% | -3.4%
COc1ccc2nc(NC(=O)CCc3cc(OC)c(OC)c(OC)c3)sc2c1 | · | 2.0% | -8.4% | 9.28µM* | ? | ?
CN(Cc1ccccc1)Cc1nc2c([nH]1)c(=O)[nH]c(=O)n2C | 7.4% | 0.8% | 81.5% | 10.4µM* | 22.2% | 9.1%
COc1ccc(OC)c(-c2cc(C(=O)Nc3c(C)n(C)n(-c4ccccc4)c3=O)no2)c1 | -0.4% | ? | 25.2% | 87.5% | 3.2% | -23.6%
Cc1ccc(S(=O)(=O)Nc2cccc(S(=O)(=O)Nc3ccccc3C(=O)O)c2)c(C)c1 | · | -6.6% | -6.3% | · | · | 0.2%
CCCCN1C2CCCC1CC(NC(=O)c1cccc(Cl)c1)C2 (centres undefined) | 1.8% | -0.3% | 0.0% | ? | ? | 5.6%
CCCN(CCC)C(=O)c1cc2c(=O)n3cccc(C)c3nc2s1 | -4.8% | 1.5% | 17.4% | -7.7% | -1.4%[0.00184 µM] | 13.6%
COC(=O)CCCC1=CC2=CC(=O)C(C)(OC(=O)c3cccs3)C(=O)C2=CN1Cc1ccc2c(c1)OCO2 (centres undefined) | ? | 0.2% | -19.0% | ? | 13.1µM* | 1.1%
